{"source": "PubChem BioAssay (NCI)", "note": "The panel holds about 83,000 compounds, 20% with a hit somewhere; the sample as a whole holds those more often.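 Growth was measured after 48 h exposure to one concentration of compound in 96-well plates. Values under 10 count as active.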 Activity calls are given as the source filed them."}
{"test_system": "HL-60(TB) leukemia", "test": "NCI-60 one-dose screen, 48 h (100 = growth as untreated, 0 = no growth, -100 = all killed)", "conditions": "10 µM unless noted"}
{"smiles": "O=[N+]([O-])c1ccc(-c2ncc(-c3ccc(O)cc3O)[nH]2)cc1", "growth": "145% (inactive)"}
{"smiles": "Cc1[nH]c(-c2nc3ccccc3[nH]2)c(C)c1C(=O)N1CCOCC1", "growth": "111% (inactive)"}
{"smiles": "COc1cc(C2CC(c3ccccc3)=NN2C(C)=O)cc(OC)c1OC", "note": "(stereo unspecified)", "growth": "14.2% (inactive)"}
{"smiles": "Cc1cccc(Cl)c1NC(=O)c1cnc(Nc2cc(N3CCOCC3)cc(S(C)(=O)=O)c2)s1", "growth": "110% (inactive)"}
{"smiles": "C=C1C(=O)O[C@H]2[C@H]1CC/C(COC(=O)/C=C\\C(=O)NCc1ccc(Cn3c(=O)sn(-c4ccc(C#N)cc4)c3=O)cc1)=C\\CC[C@@]1(C)O[C@@H]21", "growth": "-40.3% (active)"}
{"smiles": "CC(C)Cc1nc(Nc2ccccc2)[nH]c(=O)c1C#N", "growth": "57.7% (inactive)"}
{"smiles": "Cc1c2cnccc2c(C)c2c1c1cc(CO)ccc1n2C", "growth": "-20% (active)"}
{"smiles": "O=C(Nc1nc2ccc(C(F)(F)F)cc2s1)c1cc(Cl)ccc1O", "growth": "-54.4% (active)"}
{"smiles": "CC/C=C\\C[C@H](O)C/C=C1/C(=O)C=C[C@@]1(C)C/C=C\\CCCC(=O)OC", "growth": "98.9% (inactive)"}
{"smiles": "C#Cc1cccc(Oc2ccc(NC(=O)CCl)cc2)c1", "growth": "0.122% [8.25 µM] (active)"}
{"smiles": "CC([C@H]1CCC2C3CCC4C[C@@H](NC=O)CC[C@]4(C)C3CC[C@@]21C)N(C)C", "note": "(stereo partly specified)", "growth": "-61.1% (active)"}
{"smiles": "O=C(Nc1cccc2[nH]c(C(F)(F)F)nc12)c1ccc(-n2cnnn2)cc1", "growth": "1.31% (active)"}
{"smiles": "Cc1cccc(C)c1NC(=O)c1sc2nc3c(cc2c1N)C(=O)CCC3", "growth": "104% (inactive)"}
{"smiles": "c1cn2cc(-c3ccc4cn[nH]c4c3)nc(Nc3ccc(N4CCOCC4)cc3)c2n1", "growth": "71.1% (inactive)"}
{"smiles": "O=[N+]([O-])c1cccc(-c2cc(-c3cc(Br)ccc3O)[nH]n2)c1", "growth": "-17.1% (active)"}
{"smiles": "ClC1=C(Cl)C(Cl)=C(Cl)C1=Cc1ccc(Cl)cc1Cl", "growth": "-12.7% (active)"}
{"smiles": "COc1ccc(C(=O)/C=C/c2ccc(Cl)cc2)cc1S(=O)(=O)Nc1c(N)nc(SC)[nH]c1=O", "growth": "36.8% (inactive)"}
{"smiles": "C[C@@]1(CO)[C@H](O)CC[C@@]2(C)[C@H]1CC[C@H]1C[C@@H]3C[C@@]12CC[C@@]3(O)COC(=O)CN", "growth": "3.18% (active)"}
{"smiles": "Cc1ccc(/C=C(\\C#N)c2cc3ccccc3n2C)cc1", "growth": "4.45% (active)"}
{"smiles": "O=c1[nH]c(-c2ccncc2)nc2sc3c(c12)CCCCCC3", "growth": "91.4% (inactive)"}
{"smiles": "FC(F)(F)c1cccc(Nc2nc(-c3ccccc3)nc3ncccc23)c1", "growth": "-57.8% (active)"}
{"smiles": "CCCCCc1ccc(S(=O)(=O)Nc2ccc3nc(N)oc3c2)cc1", "growth": "28.9% (inactive)"}
{"smiles": "CCOC(=O)C1OC1(c1ccccc1)c1ccccc1", "note": "(stereo unspecified)", "growth": "89.4% (inactive)"}
{"smiles": "CCCCN(CCCC)C(=O)[C@H](CC)[C@@H]1CC[C@@H](C)[C@@H]([C@H](C)[C@@H](O)[C@@H](C)C(=O)[C@H](CC)C2O[C@]3(C=CC(=O)[C@]4(CC[C@@](C)([C@H]5CC[C@](O)(CC)[C@H](C)O5)O4)O3)[C@H](C)C[C@@H]2C)O1", "note": "(stereo partly specified)", "growth": "-1.52% (active)"}
{"smiles": "CCOC(=O)CNC(=O)C1(NC(=O)CNC(=O)OCc2ccccc2)CCCC1", "growth": "87.5% (inactive)"}
{"smiles": "C=CCN1C(=O)/C(=c2\\sc3n(c2=O)NC2C(N=3)N(CC)C(=O)N2CC)c2ccccc21", "note": "(stereo unspecified)", "growth": "-12.6% (active)"}
{"smiles": "O=C(CNC(=O)OCc1ccccc1)NCC(=O)Oc1ccc([N+](=O)[O-])cc1", "growth": "141% (inactive)"}
{"smiles": "CC(=[N-])N1CCC[C@@H](Nc2c3ccccc3nc3ccccc23)C1.[Cl][Pt].[NH-]CCC[NH-]", "growth": "17% (inactive)"}
{"smiles": "c1ccc(Nc2nnc(-c3cc(-c4cccnc4)n(-c4ccccc4)n3)s2)cc1", "growth": "70.8% (inactive)"}
{"smiles": "COc1ccc(C(=O)c2ccccc2CN2C(=O)c3ccccc3C2=O)cc1", "growth": "103% (inactive)"}
{"smiles": "c1cc(C2CCCCC2)ccc1-c1cnc2nonc2n1", "growth": "-27.3% (active)"}
{"smiles": "COc1cc2c(c(OC)c1OC)-c1ccc(SC)c(=O)cc1[C@@H](NC1OC(CO)C(O)C(O)C1O)CC2", "note": "(stereo partly specified)", "growth": "-38.6% (active)"}
{"smiles": "CCCCCCCCCCCC[n+]1c(C)cc(N)c2ccccc21", "growth": "-44.4% (active)"}
{"smiles": "COc1cc(-c2nc3ccccc3[nH]2)ccc1OCC(=O)N=Nc1c(O)[nH]c2ccc(Cl)cc12", "growth": "-30.8% (active)"}
{"smiles": "N/C(=N\\N=C\\c1cc2ccccc2[nH]1)N/N=C/c1cc2ccccc2[nH]1", "growth": "101% (inactive)"}
{"smiles": "COC1CC(OC(=O)c2ccc([N+](=O)[O-])cc2)C(COC(=O)c2ccc([N+](=O)[O-])cc2)O1", "note": "(stereo unspecified)", "growth": "97% (inactive)"}
